# From PubChem BioAssay
# This is a sample that favours compounds with a hit; in the whole collection about 4.6% have one here.
# DAX1 inh-1 – DAX1 (NR0B1) inhibitors, primary screen, cell-based, HEK293, Gal4-DAX1, luciferase luminescence; inhibition, % at 6.75 µM; HEK293 Gal4-DAX1 luciferase reporter; 340,000 tested, 0.99% active; Nuclear receptor subfamily 0 group B member 1 (Homo sapiens), P51843;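 active = inhibition above the mean over all tested compounds plus 3 SD, cut at about 4.2% in these data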;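 also: 0% = DAX1-transfected cells with DMSO and 100% = empty-vector control cells with DMSO; inhibition shows as a rise in luminescence from relieved DAX1 repression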
# DAX1 inh-2 – DAX1 (NR0B1) inhibitors on StAR promoter, primary screen, cell-based, luminescence, SF-1 (NR5A1), full-length DAX-1; inhibition, % at 6.8 µM; HEK293T StAR-luciferase reporter, SF-1/DAX-1 repression relief; 370,000 tested, 1.1% active;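 active = inhibition above the mean over all tested compounds plus 3 SD, cut at about 3.6% in these data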;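 also: 0% = DAX-1 cells with DMSO and 100% = cells lacking DAX-1 with DMSO; higher inhibition means more luminescence from relief of DAX-1 repression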
# hgDAF-12 ag – H. glycines DAF-12 receptor agonists, primary screen, cell-based, luminescence, HEK293, GAL4 fusion, UAS-luciferase; activation, % at 6.8 µM; Nuclear hormone receptor DAF-12 (Heterodera glycines), GAL4 fusion; AID 687014, 2013; 370,000 tested, 1.8% active; HEK293 GAL4-hgDAF12 UAS-luciferase reporter, agonist luminescence; normalized to butyrate control;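 active = activation above a cutoff set at the mean of all screened compounds plus 3 SD, cut at about 10% in these data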;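 also: 0% = DMSO wells and 100% = sodium butyrate wells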
# hcDAF-12 act – H. contortus DAF-12 nuclear receptor activators, primary screen, cell-based, luminescence, HEK293, lit1-tk-luc reporter. HEK293 hcDAF-12 lit1-tk-luc reporter; 0% DMSO, 100% Δ7-dafachronic acid. 370,000 tested, 1.4% active. activation, % at 6.8 µM;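 active = activation above the mean of all tested compounds plus 3 SD, cut at about 5.5% in these data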;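 also: 100% = response to 3 µM Δ7-dafachronic acid high control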
# ssDAF12 agonist – S. stercoralis DAF-12 nuclear receptor activators, primary screen, cell-based, luminescence, HEK293, GRIP1 co-expression, lit1-tk-luc. 370,000 tested, 1% active. activation, % at 6.8 µM. AID 652126, 2013. HEK293 ssDAF-12/GRIP1 lit1-tk-luc reporter; % of 3 µM dafachronic acid response;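 active = activation above the mean over all tested compounds plus 3 SD, cut at about 0.9% in these data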;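 also: 0% = DMSO-only wells and 100% = 3 µM delta7-dafachronic acid wells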
# Wee1 degr inh – Wee1 degradation inhibitors, primary screen, cell-based, HeLa, Wee1K328M-luciferase, luminescence; reporter increase, % at 5 µM; 220,000 tested, 1.2% active; Wee1-like protein kinase (Homo sapiens), P30291; HeLa Luc-Wee1K328M stability; 100% = proteasome inhibitor MG132 effect;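 active = activation above the mean of all tested compounds plus 3 SD, set per screening run, cut at about 8.8% in these data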;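 also: cells exposed to compound for 20 h before luminescence read; 0% = DMSO alone and 100% = MG132 at 30 µM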
# Target sequence (P30291 whole entry K328M): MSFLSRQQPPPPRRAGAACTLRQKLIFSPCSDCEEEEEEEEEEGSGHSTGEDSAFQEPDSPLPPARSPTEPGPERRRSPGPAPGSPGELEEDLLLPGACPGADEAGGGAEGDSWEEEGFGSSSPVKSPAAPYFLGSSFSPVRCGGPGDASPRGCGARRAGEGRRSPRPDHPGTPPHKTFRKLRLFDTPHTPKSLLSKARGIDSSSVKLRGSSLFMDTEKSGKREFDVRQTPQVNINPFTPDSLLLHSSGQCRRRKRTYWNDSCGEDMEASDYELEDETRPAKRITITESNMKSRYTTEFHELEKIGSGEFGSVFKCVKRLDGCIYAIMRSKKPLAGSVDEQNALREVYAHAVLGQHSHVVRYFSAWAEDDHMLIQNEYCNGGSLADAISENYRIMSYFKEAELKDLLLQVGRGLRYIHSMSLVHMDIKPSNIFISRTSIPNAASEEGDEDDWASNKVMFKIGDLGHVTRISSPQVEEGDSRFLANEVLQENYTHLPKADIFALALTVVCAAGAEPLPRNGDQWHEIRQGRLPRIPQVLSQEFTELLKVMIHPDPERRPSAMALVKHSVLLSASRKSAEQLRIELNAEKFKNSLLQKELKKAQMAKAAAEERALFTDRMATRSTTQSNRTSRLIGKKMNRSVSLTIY
# * hit, by the source's call; / = no result shown.
SMILES,DAX1 inh-1,DAX1 inh-2,hgDAF-12 ag,hcDAF-12 act,ssDAF12 agonist,Wee1 degr inh
S=C(N=Nc1ccccc1)NNc1ccccc1,3.2,3.2,12.5*,11.3*,0.1,0.1
CC(CNC(=O)COC(=O)c1cccnc1Cl)c1ccccc1 (centres undefined),-1.0,3.1,5.0,1.4,1.2*,/
Fc1cccc(Cc2c(-c3ccccc3)nc3c4ccccc4ccn23)c1,/,1.1,4.8,3.8,1.4*,/
CCCCN1C2CCCC1CC(NC(=O)c1ccccc1Cl)C2 (centres undefined),4.7*,0.2,2.4,-1.9,-0.9,/
COc1ccc(NC(=O)c2oc3ccccc3c2C)c(OC)c1,0.2,-0.1,2.5,2.3,-0.2,-1.3
Cc1cc(F)ccc1C(O)c1ncc(-c2ccccc2Cl)[nH]1 (centres undefined),/,-1.1,-2.0,-0.3,-1.2,/
Cc1[nH]c2ccccc2c1CC(=O)Nc1ccc(Nc2ccncc2)cc1,/,-1.6,3.0,4.7,2.1*,/
Cc1ccc(C23CC4CC(CC(CN)(C4)C2)C3)cc1,4.9*,0.4,-0.1,2.0,-0.2,-0.4
CCN(CC)CCCNC(=O)c1cn(C(C)c2ccccc2)nn1 (centres undefined),/,0.6,5.3,-1.6,-1.2,/
c1ccc2nc(SCc3cn4ccccc4n3)cnc2c1,2.1,0.3,4.2,-0.5,-0.8,-2.2
O=C(CCC(=O)OCC(=O)c1ccccc1)Nc1cccc2cccnc12,1.1,-0.4,-0.9,0.1,-1.2,1.6
CC(=O)N1N=C(c2ccc(C)cc2)CC1c1ccco1 (centres undefined),0.0,0.3,2.4,1.8,-0.7,0.5
Nc1c(C2=NCCO2)nnn1Cc1ccccc1,2.0,-0.3,0.8,0.9,-1.4,9.2*
Cc1ccc(NC(=O)c2cnn(-c3ccccc3)c2C)cc1,2.3,2.0,10.7*,4.4,1.1*,/
Cn1c(SCC(=O)NNC(=O)c2ccccc2O)nnc1-c1ccccc1,0.4,0.7,1.3,6.1*,0.0,/
CC(C)NC(=O)C1(C)CCN1C(=O)c1ccccc1Oc1ccccc1 (centres undefined),/,-1.0,1.8,-0.7,-1.1,/
Cc1ccc(O)c(-c2cc(-c3cccc(Br)c3)n[nH]2)c1,1.8,0.0,2.2,1.2,-0.4,2.3
Cc1cc(C)nc(NC(=O)CSc2nn(-c3ccccc3)c(=S)s2)n1,9.1*,0.8,0.2,-1.0,-1.1,-0.5
O=[N+]([O-])c1cccc(OCCN2CCC(Cc3ccccc3)CC2)c1,5.8*,0.1,-1.3,0.4,-1.5,/
C=CCn1c(SCC(=O)OC(C)C)nnc1-c1ccc(C)cc1,/,-0.8,-0.1,-0.5,-1.2,/
CC(=O)Oc1cc(O)c2c(=O)c(OC(C)=O)c(-c3ccc(OC(C)=O)c(OC(C)=O)c3)oc2c1,4.5*,/,/,/,/,/
Cc1ccc(C)c(NC(=O)CSc2nccn2Cc2ccco2)c1,1.3,-0.7,4.5,2.8,-1.0,/
CCOC(=O)NC(=O)C(=CNc1ccc(C)cc1)C(=O)NC(=O)OCC,0.9,-0.1,0.2,6.5*,0.1,-0.7
O=C(CSc1nc2ccccc2s1)NC(=O)NCc1ccco1,2.3,0.4,2.0,5.3,1.4*,-2.8
CC(C)CN1CC(Br)C(=O)NC1=O (centres undefined),0.4,-0.5,1.5,-0.1,-0.3,/
SMILES,DAX1 inh-1,DAX1 inh-2,hgDAF-12 ag,hcDAF-12 act,ssDAF12 agonist,Wee1 degr inh
Nc1cc(-c2ccc(Cl)cc2)nn1-c1ccccc1,1.5,1.4,9.4,1.8,-1.2,0.6
CCN(CC)CCOCCOC(=O)C1(c2ccccc2)CCCC1,-0.3,-0.6,0.8,1.4,-1.6,/
O=C(CN1CCc2ccccc21)NC(=O)NCc1ccco1,0.3,-0.5,0.8,3.5,1.0*,2.4
CC(=O)NCCN=C(C)c1sc2ccccc2c1O,0.1,0.7,6.1,0.6,0.7,1.1
Cc1nc(Nc2ccc(F)cc2)nc(Nc2ccc(F)cc2)c1[N+](=O)[O-],4.7*,1.4,1.2,-1.3,-0.9,4.0
CC1CC(C)CN(C(=O)c2ccc(-c3ccc([N+](=O)[O-])cc3)o2)C1 (centres undefined),-1.3,-1.1,2.9,0.5,-1.2,/
CN1C(=O)CC(Sc2ccccc2C(=O)O)C1=O (centres undefined),0.8,0.7,1.9,1.9,-1.0,10.3*
O=C(O)c1cc(-c2ccccc2Cl)n[nH]1,-0.7,0.4,0.9,-1.6,-1.3,0.7
CC(C)(O)C#Cc1cccc(-c2nc(C(=O)NCCCN3CCOCC3)cc3c2[C@H](CCO)N(S(=O)C(C)(C)C)C3)c1 (some centres undefined),/,-0.6,0.5,-0.7,-1.5,/
CCn1nnc2cc(C(=O)N3CCC(C(=O)OC)CC3)ccc21,1.3,1.4,1.7,0.9,-0.7,/
COc1ccc(NC(=O)C(c2ccccc2)n2c(=O)c(-c3ccco3)nc3ccccc32)cc1 (centres undefined),/,-0.9,-4.9,-0.6,-0.2,/
O=C(CCc1ccccc1)NC(=S)Nc1ccccc1Br,8.4*,0.2,-0.3,-1.8,-0.9,-0.9
COc1cc(NC(=O)c2cc(C)no2)cc(OC)c1OC,-0.8,-0.5,-0.6,0.8,-1.1,/
C=CCn1c(CNC(=O)c2ccccc2F)nnc1SCC(=O)N1CCOCC1,0.1,0.1,0.8,-1.3,-0.3,/
CCCCNc1cc(=O)n(C)c(=O)[nH]1,8.1*,-0.2,-1.2,-1.0,-0.3,-0.8
COc1cc(OC)cc(-c2nc(-c3cccs3)no2)c1,0.3,1.1,3.5,1.1,-0.5,-1.6
Cc1nn(-c2nc3ccccc3[nH]2)c(=O)c2ccccc12,-4.2,-4.0,-21.5,-6.3,-3.3,-7.4
Cc1ccc(-n2nnc(-c3cc4ccccc4nc3Cl)n2)cc1,2.7,-0.1,2.5,4.6,1.4*,1.8
